PAFAH1B2 inh: blocks human PAF acetylhydrolase 1b catalytic subunit 2. recombinant PAFAH1B2, FP-rhodamine activity probe, fluorescence polarization. 1.2% of 340,000 active. P68402. inhibition, % at 3.39 µM;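 active means inhibition above the mean of all tested compounds plus 3 SD, cut at about 24% in these data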
Target sequence (P68402 whole entry, looked up): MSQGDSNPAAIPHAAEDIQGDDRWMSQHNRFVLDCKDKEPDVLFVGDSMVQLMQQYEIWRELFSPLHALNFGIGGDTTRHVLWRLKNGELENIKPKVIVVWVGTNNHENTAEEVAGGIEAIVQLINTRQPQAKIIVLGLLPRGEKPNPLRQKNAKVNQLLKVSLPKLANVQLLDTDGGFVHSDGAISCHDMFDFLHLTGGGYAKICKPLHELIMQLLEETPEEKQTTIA
Fam108B inh: Fam108B inhibition, counter-screen for RBBP9 inhibitors; AID 1947; inhibition, % at 9.51 µM; 0.33% of 300,000 active; recombinant Fam108B, FP-Rh probe fluorescence polarization;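 active means inhibition above the screen mean inhibition plus 3 SD, computed separately per campaign, cut at about 18% in these data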;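 further: inhibitors lower polarization as less probe binds the enzyme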
pPAFAH inh: pPAFAH (human) enzyme inhibition | recombinant pPAFAH, FP-rhodamine probe fluorescence polarization | 1.5% of 330,000 active | AID 463082 | inhibition, % at 3.39 µM;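 active means inhibition above the mean inhibition across the screen plus 3 SD, cut at about 25% in these data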;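 further: inhibitors block binding of the rhodamine activity-based probe so polarization drops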
PME-1 primary: blocks human protein phosphatase methylesterase 1; inhibition, % at 5.9 µM; recombinant PME-1, FP-Rh probe fluorescence polarization; Q9Y570; 0.53% of 320,000 active;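 active means inhibition above the campaign mean of all compounds plus 3 SD, cut at about 26% in these data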;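 further: competitive labeling of PME-1 active site by serine hydrolase directed probe; inhibitors block probe labeling so polarization falls and inhibition rises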
Target sequence (Q9Y570 whole entry, looked up): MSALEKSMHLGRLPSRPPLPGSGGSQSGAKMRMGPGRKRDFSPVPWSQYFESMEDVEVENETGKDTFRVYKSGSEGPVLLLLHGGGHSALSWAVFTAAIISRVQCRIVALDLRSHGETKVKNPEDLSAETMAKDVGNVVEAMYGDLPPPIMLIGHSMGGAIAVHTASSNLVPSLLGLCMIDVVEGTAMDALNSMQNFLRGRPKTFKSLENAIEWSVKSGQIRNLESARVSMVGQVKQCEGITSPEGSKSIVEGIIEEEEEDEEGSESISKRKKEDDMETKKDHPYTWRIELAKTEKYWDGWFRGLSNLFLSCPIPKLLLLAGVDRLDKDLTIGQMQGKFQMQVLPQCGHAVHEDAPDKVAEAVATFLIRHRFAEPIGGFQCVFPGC
PAFAH1B3 inh: blocks human PAF acetylhydrolase 1B catalytic subunit 3; Q15102; recombinant PAFAH1B3, FP-rhodamine probe, fluorescence polarization; inhibition, % at 3.39 µM; 0.28% of 340,000 active; AID 492972;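 active means inhibition above the screen-wide average of all tested compounds plus 3 SD, cut at about 25% in these data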
PAFAH2 FP inh: PAFAH2 (human) inhibition | Q99487 | recombinant PAFAH2, FP-rhodamine activity probe, fluorescence polarization | inhibition, % at 3.39 µM | 0.99% of 340,000 active | AID 492956;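 active means inhibition above the mean over all tested compounds plus 3 SD, cut at about 30% in these data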;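 further: inhibitors block probe labeling of enzyme so polarization drops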
PAFAH2 FP conf: PAFAH2 (human) inhibition, confirmed. shares compounds with PAFAH2 FP inh. recombinant PAFAH2, FP-rhodamine activity probe, fluorescence polarization. inhibition, % at 3.39 µM. 65% of 2,300 active;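 active means mean inhibition over three repeats above a set limit taken from the earlier primary screen, cut at about 30% in these data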;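 further: inhibitor blocks binding of rhodamine activity probe so polarization falls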
PAFAH1B3 confirm: confirmation of human PAFAH1B3 inhibitors; shares compounds with PAFAH1B3 inh; recombinant PAFAH1B3, FP-Rh activity-based probe, fluorescence polarization; inhibition, % at 3.39 µM; 30% of 390 active;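 active means average inhibition over triplicate runs above the hit cutoff set in the earlier primary screen, cut at about 25% in these data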
Hits are given with their value; n = inactive; x = no result shown; ! = repeats disagree. Only some compounds are listed: those with a hit (about 2.8% of all), similar ones and a draw of the others.

SMILES	PAFAH1B2 inh	Fam108B inh	pPAFAH inh	PME-1 primary	PAFAH1B3 inh	PAFAH2 FP inh	PAFAH1B3 confirm	others
Cc1ccc(O)c(CNc2cccc3cccnc23)c1	n	n	n	n	n	n	x
CC(NS(=O)(=O)OCC(Cl)(Cl)Cl)c1ccc(C(C)(C)C)cc1 (configuration not stated)	n	n	n	n	n	n	x
COC(=O)C1Sc2[nH]c(=O)sc2C(c2ccc(Cl)cc2)C1C(=O)OC (configuration not stated)	n	n	n	n	n	n	x
CC1(C)CC(=O)C2=C(C1)NC1=C(C(=O)c3ccccc31)C2c1ccc(O)cc1 (configuration not stated)	n	n	n	n	n	n	x
CC1(c2nnc(-c3ccncc3)o2)CC(c2ccc(F)cc2)=NO1 (configuration not stated)	n	n	n	n	26	n	n
Cn1nnnc1Sc1ncnc2scc(-c3cccs3)c12	n	x	n	n	n	n	x
CS/C(=N\S(=O)(=O)c1cccs1)NC(=O)CSc1nc2ccccc2s1	n	n	n	n	31!	n	n
CCCCOC(=O)c1ccc(OC(=O)c2cccnc2)cc1	n	n	n	n	n	n	x
Nc1cnccc1C(=O)O	n	n	n	n	28	n	n
CN(c1cccc2cccnc12)S(=O)(=O)c1ccccc1	n	n	n	n	n	n	x
Cc1ccccc1NC(=O)Cc1nc(COC(=O)c2ccc(S(C)(=O)=O)c([N+](=O)[O-])c2)cs1	n	x	n	n	n	n	x
Cc1ccc(OCC(=O)NC2CCCCCC2)cc1C	n	n	n	n	n	n	x
Oc1ccc(N2CCN(c3nnnn3-c3ccccc3)CC2)cc1	n	n	n	n	n	n	x
Nc1nc(NCc2ccco2)nn1-c1ccccc1	n	n	n	n	26	n	n
O=C(NC1=C(NC2CCS(=O)(=O)C2)C(=O)c2ccccc2C1=O)c1ccccc1 (configuration not stated)	n	n	n	n	66	n	36
Cc1ccc(CNc2ccc(O)cc2)cc1	n	x	x	x	39	n	n
COc1cc(C(=O)c2nccc3cc(OC)c(OC)cc23)c([N+](=O)[O-])cc1OC	n	n	n	n	40	n	n
CCCn1nc(C(=O)Nc2cccc(C(=O)OC)c2)c2ccccc2c1=O	n	n	n	n	n	n	x
COc1ccc(NC(=O)c2ccccc2F)cc1Cl	n	n	n	n	n	n	x
N#Cc1cc2c(nc1SCC(=O)N1CCOCC1)CCCCC2	n	n	n	n	26	n	n
Cc1nc(S/C(=C\c2ccc(-c3ccc(C(=O)O)c(Cl)c3)o2)C(=O)O)n[nH]1	n	x	x	x	42	n	27
Nc1cc(S(=O)(=O)Nc2ccccc2Cl)ccc1N1CCOCC1	n	n	n	n	n	n	x
C=CCn1c(NC(=O)c2ccc(Br)o2)c(S(=O)(=O)c2ccccc2)c2nc3ccccc3nc21	n	n	n	n	53	n	n
CN(C)c1ccc(NC2=C(Cl)C(=O)c3ccccc3C2=O)cc1	n	n	n	n	39	n	n
O=C(N/N=C1\C/C(=N\NC(=O)c2ccncc2)c2ccccc21)c1ccncc1	n	n	n	n	28	n	n
SMILES	PAFAH1B2 inh	Fam108B inh	pPAFAH inh	PME-1 primary	PAFAH1B3 inh	PAFAH2 FP inh	PAFAH1B3 confirm	others
Cn1c2ccccc2c(=O)c2ccc(C#Cc3ccc(N)cc3)cc21	n	n	n	n	35	n	n
CC1CC1C(=O)OCC(=O)NCc1ccccc1Cl (configuration not stated)	n	n	n	n	n	68	x	PAFAH2 FP conf=56
Nc1ccc(N(CCO)CCO)cc1	n	n	n	n	38	n	n
O=C1C=C(N(CCO)Cc2ccccc2)c2ccccc2C1=O	n	x	x	x	44	n	29
Cc1cc(C)c(OCC(=O)Nc2ccccn2)c([N+](=O)[O-])c1	n	n	n	n	n	33	x	PAFAH2 FP conf=n
CC(NC(=O)COC(=O)c1cc2ccccc2cc1O)c1ccccc1 (configuration not stated)	n	x	x	x	n	n	x
O=C1c2cc(CO)cc(O)c2C(=O)c2c(O[C@@H]3OC(CO)[C@@H](O)[C@@H](O)[C@@H]3O)cccc21 (some centres not stated)	n	n	n	n	n	n	x
CN=c1sc2c(n1C)C(=O)c1ccccc1C2=O	n	x	x	x	42	n	29
CC(NC1=CC(=O)c2cccnc2C1=O)C(O)c1ccccc1 (configuration not stated)	n	x	x	x	56	n	43
COc1ccc(NC(=O)c2cc(C3CC3)nc3c2cnn3C(C)C)cc1OC	n	x	n	n	n	n	x
COc1ccccc1-c1cccc([C@@H]2C[C@H]3[C@H](CON3C)CN2C)c1	n	x	x	x	n	n	x
CCc1ccc(/C=C/C(=O)C2C(=O)c3ccccc3C2=O)cc1	n	n	n	n	28	n	n
COc1cc(NCCCC(C)N)c2ncccc2c1 (configuration not stated)	n	x	x	x	53	n	n
CC1(CCc2ccccc2)NC(=O)N(CC(=O)N2CCCCCC2)C1=O (configuration not stated)	n	n	n	n	n	n	x
C=CC[C@@H](CC(=O)N[C@H](CO)Cc1ccccc1)C(=O)NCCOC(=O)[C@@H](CC=C)CC(=O)OC(C)(C)C	n	x	n	x	n	n	x
Cc1cccc2c1NC(=O)C2=O	n	x	x	x	36	n	n
CCOC(=O)c1c(NC(=O)c2ccco2)n(C2CCCCC2)c2nc3ccccc3nc12	n	n	n	n	59	n	n
Cc1nc2ccc(C(=O)N/N=C/c3cc([N+](=O)[O-])ccc3O)cc2[nH]1	n	n	n	n	27	n	n
O=C1C(=O)c2c(ccc3ccccc23)-c2ccccc21	n	x	x	x	56	n	n
CCN1CCN(c2ccc(S(=O)(=O)N3CCCCC3)cc2NC(=O)COc2ccc(F)cc2Cl)CC1	n	n	n	n	n	n	x
CCC1CCCCN1CC(=O)c1c(C)[nH]c2cc(C)ccc12 (configuration not stated)	n	x	x	x	n	n	x
O=C(O)c1ccc(Nc2nc(-c3ccc([N+](=O)[O-])cc3)nc3ccccc23)cc1	n	x	x	x	26	n	n
Cc1cccc(NC(=O)CN2C(=O)N/C(=C\c3ccc(-c4cccc(C(=O)O)c4)o3)C2=O)c1	n	n	n	n	81	n	76
COc1cc(C(=O)N/N=C/c2cn(Cc3cccc(F)c3)c3ccccc23)ccc1O	n	x	x	x	34	n	n
O=S(=O)(NCc1c(Cl)cccc1Oc1ccccc1)c1ccccc1	n	n	n	n	n	n	x
O=C(COc1ccccc1[N+](=O)[O-])Nc1cccc(S(=O)(=O)NC2=NCCCCC2)c1	n	n	n	n	n	n	x
CCOC(=O)c1c(C)[nH]c(C)c1C(=O)COC(=O)c1ccc([N+](=O)[O-])s1	n	x	n	n	45	n	n
CCOc1ccc(CCN2C(=O)C(=O)N([C@@H](Cc3ccc(O)cc3)CN3CCC[C@@H]3CN3C(=O)C(=O)NC[C@@H]3Cc3ccccc3)C[C@@H]2Cc2ccccc2)cc1	n	x	x	x	n	n	x
Cc1cc(/C=C2/C(=O)N(C)C(=S)N2C)c(C)n1C1CC1	n	n	n	n	n	n	x
